Compound activity: PubChem, several laboratories
BCLXL inh = inhibitors of human Bcl-xL; Q07817; GST-Bcl-xL / FITC-Bim BH3 peptide fluorescence polarization; inhibition, % at 10.9 µM; hit rate 0.7% among 320,000; AID 2129;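 active = inhibition above the mean of all tested compounds plus 3 SD, cutoff set per campaign, cut at about 30% in these data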;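 also: 0% = DMSO wells and 100% = unlabeled Bim-BH3 peptide competitor; inhibitors lower millipolarization by displacing the labeled peptide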
MEX-5 binding = C. elegans MEX-5 TCR-2 RNA binding activity | Q9XUB2 | MEX-5/FITC-TCR2 RNA binding, fluorescence polarization; active compounds read low | activity score (negative = inhibition of binding), % at 10 µM | hit rate 0.38% among 300,000 | AID 1832;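 active = inhibition past about -25% in most replicates, and total fluorescence under double the plate's negative control median, limit read from the data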;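 also: 0% = DMSO and -100% = 5 µM competing unlabeled TCR2 RNA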
Target sequence (Q9XUB2 whole entry, looked up): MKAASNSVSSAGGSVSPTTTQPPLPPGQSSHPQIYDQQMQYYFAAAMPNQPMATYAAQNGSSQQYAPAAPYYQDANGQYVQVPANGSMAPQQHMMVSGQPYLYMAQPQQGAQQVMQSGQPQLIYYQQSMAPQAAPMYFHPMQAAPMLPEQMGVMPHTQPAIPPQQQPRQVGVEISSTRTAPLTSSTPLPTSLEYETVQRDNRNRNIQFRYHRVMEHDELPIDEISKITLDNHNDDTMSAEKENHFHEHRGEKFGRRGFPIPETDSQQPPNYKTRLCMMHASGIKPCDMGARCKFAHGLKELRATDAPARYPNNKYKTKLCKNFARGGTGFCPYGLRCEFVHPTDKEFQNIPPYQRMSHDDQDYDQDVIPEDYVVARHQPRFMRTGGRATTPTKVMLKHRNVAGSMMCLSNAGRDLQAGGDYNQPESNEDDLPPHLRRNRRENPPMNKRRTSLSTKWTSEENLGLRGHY
GLD-1 TGE inh = GLD-1-TGE RNA interaction inhibition (C. elegans) | hit rate 0.44% among 320,000 | purified GLD-1 + fluorescein TGE RNA, fluorescence polarization | inhibition, % at 5.96 µM | Q17339 | AID 2280;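 active = percent inhibition above a per-plate cutoff, the plate mean of test compounds plus 3 SD, cut at about 30% in these data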;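 also: 0% = DMSO wells with GLD-1 and probe and 100% = wells lacking GLD-1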
E coli Lon inh = inhibits E. coli Lon protease | P0A9M0 | purified E. coli Lon protease, fluorescence polarization | inhibition, % at 7.94 µM | hit rate 0.42% among 360,000; in the data active = inhibition above about 13%, passing the limit was not always enough;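 also: 0% = enzyme with probe and DMSO and 100% = no enzyme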
MCL1-BIM inh = MCL1-BIM-BH3 interaction inhibition (human). GST-MCL1 / FITC-Bim-BH3 fluorescence polarization. hit rate 0.68% among 320,000. Q07820. inhibition, % at 10.9 µM;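 active = inhibition above the mean inhibition of all tested compounds plus 3 SD, set per campaign, cut at about 40% in these data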;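 also: 0% = DMSO wells and 100% = unlabeled Bim-BH3 peptide control; higher means more loss of mP so more displacement of Bim peptide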
* hit, by the source's call; . = no result given. Rows were chosen to be rich in hits. Some 1.4% of all compounds tested hit in one or more screens of this group.

SMILES	BCLXL inh	MEX-5 binding	GLD-1 TGE inh	E coli Lon inh	MCL1-BIM inh
Cc1cccc(S(=O)(=O)NC(=O)C2(C)CCN2C(=O)Cc2ccc(Cl)cc2Cl)c1 (stereo unspecified)	.	.	.	-14.8	.
C=CCn1c(COc2ccc(OC)cc2)nnc1SC(C)C(=O)NC1CC1 (stereo unspecified)	-3.2	.	4.5	-1.4	-2.0
N#Cc1ccc[n+](CC(=O)c2ccc(Cl)cc2)c1	33.2*	-3.7	15.6	-1.6	39.6
COC(=O)c1cc2c(-c3ccccc3)c(C)c3ccccn3c-2c1C(=O)OC	46.6*	-3.7	63.0*	1.2	43.0*
Cc1ccc(O)c(-c2cc(C(=O)Nc3ccc(S(=O)(=O)Nc4nccc(C)n4)cc3)[nH]n2)c1	9.2	-29.1*	4.7	-5.9	4.9
Cc1nc2c(o1)C(=O)c1ccccc1C2=Nc1ccccc1	.	.	.	-14.5	.
COc1ccc(-n2cc(CNCc3cnc4ccccn34)c(-c3cccc(F)c3)n2)cc1	6.1	-36.5*	-5.0	-14.5	-0.6
CC1=CC(=C(C#N)c2nc3ccccc3s2)C=C(C)N1CC1CCCO1 (stereo unspecified)	-5.3	-35.8*	3.6	-12.3	-4.4
Oc1ccc(N=Nc2ccccc2-c2nn[nH]n2)c(O)c1	31.0*	-35.3*	8.5	19.1	39.2
CCOC(=O)C1=C(CSc2nc(CC)c(C)cc2C#N)OC(N)=C(C#N)C1c1ccc(OC)cc1 (stereo unspecified)	-2.3	10.7	-39.9	-28.2	-36.3
Oc1ccc2ccccc2c1/C=N/Nc1nnc(-c2ncc[nH]2)c2ccccc12	29.1	-34.8*	-3.5	-5.9	14.2
CC1(C)N=C(N)NC(=NCCCOc2ccc([N+](=O)[O-])cc2)N1	.	.	.	2.6	.
CCN(CC)C(=O)C1=C(C)N(CCC2=CCCCC2)C(=O)C(CC(=O)NCc2cccs2)C1 (stereo unspecified)	.	.	.	-4.8	.
CCOc1ccc(NCC(=O)N/N=C/C=C/c2ccccc2)cc1	1.4	-0.2	6.2	-8.6	-2.1
C[C@@H]1COc2cccc(N3CCC[C@@H]3CO)c2S(=O)(=O)N1	.	.	.	-6.4	.
O=C(NCc1cccc(F)c1)c1cccc2c1C(=O)c1ccc(N3CCCC3)cc1S2(=O)=O	.	.	55.1*	-111.5	.
O=C(O)c1cc(O)c2c(c1)[C@@H]([C@H]1c3cc(C(=O)O)cc(O)c3C(=O)c3c(O[C@@H]4O[C@H](CO)[C@@H](O)[C@H](O)[C@H]4O)cccc31)c1cccc(OC3O[C@H](CO)[C@@H](O)[C@H](O)[C@H]3O)c1C2=O (stereo partly specified)	96.9*	-100.2*	29.6	-7.9	114.3*
CCCCC(=O)N/N=C/c1ccc(-c2ccc([N+](=O)[O-])cc2)o1	-20.8	-4.8	-0.8	-0.7	-18.5
FC(F)(F)c1ccccc1C1=CC(c2ccccc2)n2ncnc2N1 (stereo unspecified)	-2.6	-2.1	-1.2	-11.1	-4.4
COc1ccc(CCNc2c(C=O)c(=O)[nH]c3ccccc23)cc1OC	-0.2	1.5	5.3	2.8	-1.9
CCOc1cccc(C2C(C(=O)c3ccc(C)o3)=C(O)C(=O)N2c2nnc(C)s2)c1 (stereo unspecified)	.	.	.	-2.9	.
C#CCN1C(=O)S/C(=C/C=C/c2ccc(N(C)C)cc2)C1=O	55.2*	.	-36.5	-363.3	43.7*
Cc1cc([N+](=O)[O-])ccc1-c1ccc(/C=N/NC(=O)c2ccc(Br)o2)o1	15.1	-58.2*	1.1	-24.9	15.7
CCOc1cc(/C=C2/NC(=O)N(Cc3ccccc3F)C2=O)ccc1O	3.1	0.7	-4.5	-0.2	0.3
O=C(CN1CCN(Cc2ccccc2)CC1)Nc1cccc(Cl)c1Cl	.	.	.	-6.5	.
SMILES	BCLXL inh	MEX-5 binding	GLD-1 TGE inh	E coli Lon inh	MCL1-BIM inh
CC(C)C[C@H]1CNC(=S)N1CC1CCN(CCCCc2ccccc2)CC1	.	.	.	0.9	.
O=C(c1ccccc1)[C@@H]1[C@@H](C(=O)c2ccc(F)cc2)[C@@]2(C(=O)Nc3ccccc32)[C@H]2c3ccccc3C=CN12	33.1*	0.6	24.9	-9.4	28.2
CCN(C(=O)c1c(C)cc(=O)oc1C)c1ccc2c(c1)OCO2	0.6	-1.2	5.2	-5.8	-2.2
CC(=O)[C@@H]1[C@@H](C(=O)c2ccccc2)[C@]2(C(=O)Nc3ccccc32)[C@H]2C=Cc3cc(F)ccc3N12	19.5	1.0	6.4	1.6	14.7
CCOC(=O)C(=O)Cc1nc2ccccc2s1	-8.1	5.6	46.2*	-69.5	-5.7
COc1ccc(CNC(=O)Cn2cnc3c(NCc4ccccc4)ncnc32)cc1	.	.	.	0.6	.
Cc1cccc(N2CCN(C(=O)Cc3cn(C)c4ccccc34)CC2)c1C	47.7*	0.0	17.9	0.0	44.4*
NC(=O)/C(=C\c1ccco1)NC(=O)c1ccc(Br)o1	36.9*	-5.9	19.3	-15.0	41.6*
O=C(O)Cn1nnc(-c2ccccc2)c1COc1ccccc1	.	.	.	-5.7	.
CCCC1=NCCn2cccc21	33.2*	-3.2	27.9	7.4	30.9
COc1ccc(OC)c(C(O)c2ncc(-c3ccc(C(F)(F)F)cc3)[nH]2)c1 (stereo unspecified)	.	.	.	-6.4	.
CC(=O)NCCNc1ccc([N+](=O)[O-])cc1C#N	2.3	-41.0*	2.6	-0.7	-0.9
NC(=O)[C@@H]1CCCN1Cc1c(C(=O)N2CCN(C3CCCCC3)CC2)nc2ccccn12	25.2	-2.6	12.9	-2.7	19.8
CCn1c(C)cc(=S)c2ccccc21	11.6	-51.9*	-0.9	9.6	13.3
O=C(O)C1Nc2c(C(F)(F)F)ccc(Cl)c2C2C=CCC12 (stereo unspecified)	38.5*	-15.7	14.6	-0.2	47.6*
CC(C)N1CCCC(C)(C(=O)Nc2nc3ccccc3n2C)C1 (stereo unspecified)	.	.	.	-7.2	.
N#Cc1ccsc1NC(=O)CSc1ncn[nH]1	3.8	-0.6	-4.2	14.9	4.3
O=c1oc2ccc3ccccc3c2cc1-c1nc2ccccc2o1	15.2	-76.4*	6.0	-25.0	5.0
NC(=O)c1ccc(NC(=O)COC(=O)c2ccccc2SCC(=O)N2CCCC2)cc1	.	.	.	4.1	.
CCN1CCN(C(=O)Nc2cc(Cl)ccc2OC)CC1	0.5	1.0	-1.0	7.1	-1.3
CC(C)(C)c1ccc(/C=C2\Oc3cc(O)ccc3C2=O)cc1	5.7	-27.5*	16.9	-131.9	-4.2
c1ccc(NC2=NCCN2CCC2CCCCC2)cc1	0.4	0.2	-1.2	-0.5	1.4
Nc1ccc(S(N)(=O)=O)cc1N	32.9*	0.8	1.2	-33.4	38.1
CNCc1ccccc1Sc1cc(O)ccc1O	32.0*	.	10.8	-3.0	42.1*
N#C/C(=C\c1ccccc1[N+](=O)[O-])C(=O)Nc1ccc(S(N)(=O)=O)cc1	33.5*	-5.6	28.9	8.2	28.8
CC(C)Oc1ccc(C(=O)OCC(=O)NC2CCCCCC2)cc1	1.9	.	10.4	7.7	1.5
COC(=O)CC1=C(C(=O)OC)C(c2cccc(OCC(N)=O)c2)C(C#N)=C(N)O1 (stereo unspecified)	32.0*	-0.6	16.2	0.7	32.7
CCN1CCc2c(sc(NC(=O)c3ccc4ccccc4c3)c2C(N)=O)C1	-33.1	-45.8*	-82.5	-160.3	-52.9
COC(=O)c1ccc2cc(C)cc(C)c2n1	.	.	.	1.8	.
